Experimental findings from ChEMBL document CHEMBL1201862, “PubChem BioAssay data set” (2004) are described below.

Among all 400,000 compounds or so, about 2,100 (0.53%) were called active. Roughly 14% stayed inconclusive and do not appear here. This is one part of a sample in which actives are shown more often than they occur. No rule for the calls is given here.

Ataxin-2 (Homo sapiens), sequence (Q99700 whole entry): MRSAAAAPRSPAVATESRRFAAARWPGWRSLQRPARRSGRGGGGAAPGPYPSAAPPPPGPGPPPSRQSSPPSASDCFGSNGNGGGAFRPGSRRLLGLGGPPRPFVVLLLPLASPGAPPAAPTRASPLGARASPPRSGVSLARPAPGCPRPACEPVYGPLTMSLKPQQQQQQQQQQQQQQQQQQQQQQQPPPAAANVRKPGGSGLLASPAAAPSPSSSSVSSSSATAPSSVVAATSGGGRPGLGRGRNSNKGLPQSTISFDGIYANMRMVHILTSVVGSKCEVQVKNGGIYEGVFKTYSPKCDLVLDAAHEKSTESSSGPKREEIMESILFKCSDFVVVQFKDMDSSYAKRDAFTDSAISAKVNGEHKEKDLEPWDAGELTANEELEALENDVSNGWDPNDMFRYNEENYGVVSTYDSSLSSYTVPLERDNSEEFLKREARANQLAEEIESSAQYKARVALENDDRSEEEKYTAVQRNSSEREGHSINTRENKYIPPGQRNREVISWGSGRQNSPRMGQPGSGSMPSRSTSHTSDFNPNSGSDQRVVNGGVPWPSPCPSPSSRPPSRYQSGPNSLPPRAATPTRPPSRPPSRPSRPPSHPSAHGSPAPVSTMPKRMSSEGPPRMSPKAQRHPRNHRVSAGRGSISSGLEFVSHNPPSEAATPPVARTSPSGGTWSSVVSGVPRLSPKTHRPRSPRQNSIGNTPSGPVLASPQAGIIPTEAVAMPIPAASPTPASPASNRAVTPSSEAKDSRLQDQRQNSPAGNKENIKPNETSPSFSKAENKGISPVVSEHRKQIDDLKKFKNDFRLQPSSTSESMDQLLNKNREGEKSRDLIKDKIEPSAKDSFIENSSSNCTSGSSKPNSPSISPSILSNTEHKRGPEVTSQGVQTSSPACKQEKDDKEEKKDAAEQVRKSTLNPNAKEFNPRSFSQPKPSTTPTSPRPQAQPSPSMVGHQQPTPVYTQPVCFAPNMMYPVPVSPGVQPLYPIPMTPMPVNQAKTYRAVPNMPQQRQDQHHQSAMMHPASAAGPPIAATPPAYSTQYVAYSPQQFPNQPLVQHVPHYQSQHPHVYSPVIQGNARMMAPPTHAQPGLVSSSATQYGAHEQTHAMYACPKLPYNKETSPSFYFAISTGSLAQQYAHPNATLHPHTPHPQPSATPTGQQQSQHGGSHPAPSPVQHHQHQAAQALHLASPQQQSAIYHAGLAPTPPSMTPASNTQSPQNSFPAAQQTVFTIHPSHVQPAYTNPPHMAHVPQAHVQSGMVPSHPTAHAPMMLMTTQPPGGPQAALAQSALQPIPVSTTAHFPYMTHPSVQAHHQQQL

The experiment concerns the target Ataxin-2 (Homo sapiens) (UniProt Q99700). As to the kind of experiment: qHTS for Inhibitors of ATXN expression. The class given is functional.
In the case of `CC(C)OCCCNC(=O)NC(=O)c1ccc(Cl)cc1`, the Potency entry is “inactive”.
Consider `COc1ccc(-c2nc3cnccn3c2NCc2ccccc2)cc1SC1CCCCC1`, for which the Potency result is “inactive”.
As for `Cn1c(N)c(C(=O)COC(=O)CCOc2ccc(C(C)(C)C)cc2)c(=O)n(C)c1=O`, the Potency result was “inactive”.
On to `N#Cc1cnn2c(-c3cccc([N+](=O)[O-])c3)ccnc12`, for which the Potency result was “inactive”.
Turning to `C=C1C(=O)[C@]23C[C@H]1CC[C@H]2[C@]1(C)[C@@H](OC(C)=O)CC[C@@](C)(C(=O)O)[C@H]1C[C@@H]3O`, the Potency was 11.2 µM (active).
Consider `O=C(CCl)Nc1cccc(-c2cnc3ccccc3n2)c1`, for which the Potency is 3.98 µM (active).
Take `O=C(CC1C(=O)NC2CCCCC2N1C(=O)c1ccc([N+](=O)[O-])cc1)Nc1ccccc1` (stereo unspecified): the Potency result was “inactive”.
To `O=C(OCc1cn([C@H]2CN(CC3CCCCC3)[C@@H](c3ccc(Cl)cc3)C[C@@H]2O)nn1)c1ccccc1` belongs 35.5 µM (active); to `C(=NOCc1ccccc1)c1ccccn1`, “inactive”.
For `Cc1ccccc1/C=C/c1nc(O)c2ccccc2n1`, the Potency was 31.6 µM (active).
Take `Cc1cc2nc(-c3cccnc3O)[nH]c2cc1C`: the Potency result was “inactive”.
On to `CCCCNc1c(N)n(CCC)c(=O)[nH]c1=O`, for which the Potency result was “inactive”.
Under `Cc1ccc(NC(=O)CN(C)C(=O)Cn2ncc(Cl)c(Cl)c2=O)cc1` stands 28.2 µM (active).
In the case of `N#Cc1cc2c(=O)n3ccccc3nc2n(CCCN2CCOCC2)c1=O`, the Potency entry was “inactive”.
Regarding `CC(C)[C@H](NC(=O)OC(C)(C)C)c1nnc(S(=O)(=O)Cc2c(F)cccc2Cl)o1`, the Potency is 22.4 µM (active).
Consider `C[C@H](CO)N1C[C@H](C)[C@H](CN(C)C(=O)c2ccccc2)OCc2ccccc2-c2c(n(C)c3ccccc23)C1=O`, for which the Potency was 22.4 µM (active).
With `COc1cccc(-c2cc(C(F)(F)F)c(C#N)c(O)n2)c1`, the Potency entry is “inactive”.
In the case of `Cc1cc(Cl)ccc1C(=O)C1CCCN(C(=O)/C=C/c2cnn(C)c2)C1` (stereo unspecified), the Potency entry was “inactive”.
Turning to `CCOC(=O)c1cc2c(=O)n3ccccc3nc2n(CC2CCCO2)/c1=N\C(=O)c1ccc(C(C)(C)C)cc1` (stereo unspecified), the Potency entry is “inactive”.
As for `O=S(=O)(Nc1cccc(Cl)c1)c1ccc2[nH]c3c(c2c1)CCCCCC3`, the Potency is 31.6 µM (active).
For `Cc1ccc2nc3c(cc(C(=O)NCC4CCCO4)c(=N)n3C3CCCC3)c(=O)n2c1` (stereo unspecified), the Potency result is “inactive”.
On to `Cc1ccc(S(=O)(=O)c2cc3ccccc3oc2=O)cc1`, for which the Potency entry is “inactive”.
To `Fc1ccc(-c2nc3cnccn3c2NC2CCCC2)cc1` belongs “inactive”.
To `NC(=O)c1cc2ccc(O)cc2o/c1=N\c1ccccc1` belongs “inactive”.
To `CC(=O)Oc1ccc(OC(C)=O)c(SCCCCCCl)c1` belongs “inactive”.
As for `N#Cc1c(N)n(-c2ccc(C(=O)O)cc2)c2nc3ccccc3nc12`, the Potency entry was “inactive”.
